Screening results (PubChem)
M1 antag – antagonists of rat M1 muscarinic receptor; AID 628, 2007; actives 3.4% (n = 64,000); CHO-M1 cells, Fluo-4 calcium, ACh EC80 antagonist mode; active compounds read low; B-score at 10 µM; Muscarinic acetylcholine receptor M1 (Rattus norvegicus), P08482;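 active = calcium fluorescence response, raw or row-and-column corrected B-score, differing from the plate sample mean either way at a set confidence level, mostly lower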
Her2 expr inh – inhibitors of Her2 protein expression, primary screen, SKBR-3 cells, AlphaScreen, 66K library; Receptor tyrosine-protein kinase erbB-2 (Homo sapiens), P04626; SKBR-3 HER2 protein level, 18-24 h; active compounds read low; HER2 level % of control, % at 10 µM; actives 0.69% (n = 65,000); AID 645, 2007;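 active = HER2 level under 5% of the carrier-only control; inconclusive = no clear call, values can overlap the other calls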;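 also: 100% = DMSO carrier and 0% = 500 nM PU-H71 HSP90 inhibitor; lower value means stronger loss of Her2 protein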
M1 ag – M1 muscarinic receptor agonists, primary screen, CHO-M1 cells, Fluo-4 calcium, agonist mode; actives 3% (n = 64,000); Fluo-4 calcium fluorescence; active compounds read high; B-score at 10 µM; Muscarinic acetylcholine receptor M1;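 active = fluorescence rise, raw or as B-score row- and column-corrected plate score, outside the 99.7% band of its plate's samples, either direction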
PLAP activator – PLAP enzyme activators, biochemical, luminescence, HTS; Alkaline phosphatase, placental type (Homo sapiens), P05187; purified PLAP enzyme, luminescent substrate read-out; active compounds read high; activation fold at 20 µM; actives 1.2% (n = 96,000); AID 696, 2007; in the data active = activation fold above about 2
Cav3 T inh – Cav3.2 calcium influx blockers – cell-based, Fluo-4 calcium fluorescence, FDSS, MLSMR library, primary screen; B-score at 10 µM; actives 4% (n = 100,000); Voltage-dependent T-type calcium channel subunit alpha-1H (Homo sapiens), O95180; Cav3.2-expressing cells; active compounds read low; AID 449739, 2010;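 active = single-dose well whose peak fluorescence ratio is a statistical outlier from its plate by either plate-standardised score or position-corrected B-score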
M1 agonist conf – rat M1 muscarinic receptor agonists, confirmation, CHO-M1 cells, Fluo-4 calcium, duplicate retest; shares compounds with M1 ag; Fluo-4 calcium fluorescence, agonist mode; actives lie on both sides; fluorescence change (max-min) at 10 µM; actives 19% (n = 1,700); AID 1488, 2009;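 active = fluorescence change differs from the solvent-only DMSO control mean at a set confidence level in both duplicate runs; inconclusive = differs from solvent-only control mean in just one of two runs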;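 also: an EC20 dose of acetylcholine follows compound addition during the same imaging run; raw fluorescence intensity difference in instrument units with no normalization to controls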
M4 ag counter – agonist activity at rat M4 receptor, confirmation, counter-screen for M1 allosteric modulator project, cell-based, agonist mode; shares compounds with M1 ag; fluorescence change (max-min) at 10 µM; AID 1741, 2009; actives 9% (n = 1,700); CHO M4/Gqi5 cells, Fluo-4 calcium fluorescence; actives lie on both sides;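 active = fluorescence change differing from the plate's solvent-only control wells at 99.7% confidence in both duplicates, whether higher or lower; inconclusive = differs from solvent controls in only one of two duplicates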
* = called active by the depositor; ? = inconclusive; / = not tested or not shown. The list is not random: actives were taken first. Their share in the collection is about 7.9%.

SMILES	M1 antag	Her2 expr inh	M1 ag	PLAP activator	Cav3 T inh	M1 agonist conf	M4 ag counter
COC(=O)CCCC1=CC2=C(c3ccccc3)C(=O)C(C)(OC(=O)C3CCCC3)C(=O)C2=CN1CCc1c[nH]c2ccccc12 (centres undefined)	/	/	/	/	1.31	/	/
CSc1nc2ccc(S(=O)(=O)Nc3c(C)n(C)n(-c4ccccc4)c3=O)cc2s1	-2.77*	93.9	6.15*	1.2	1.09	?	-87.5
CCn1c(Cc2ccccc2)nnc1SCC(=O)Nc1ccc(S(N)(=O)=O)cc1	-1.62	93.1	0.621	1.2	0.135	/	/
Cc1nn(Cc2c(Cl)cccc2Cl)c(C)c1NC(=O)c1sc2ccccc2c1Cl	/	/	/	1	0.132	/	/
CCOC(=O)CCCCCNC(=O)c1ccc(F)cc1F	/	/	/	/	1.08	/	/
Cc1cc(Cl)ccc1OCc1nc(-c2ccc(O)cc2)n[nH]1	0.785	95.8	4.36*	1.5	-0.581	4.14	-12.8
CCN(CC)c1ccc2cc(-c3nc4ccccc4n3C)c(=O)oc2c1	0.0565	62.0	65.2*	1.7	-1.35	280*	400*
Cc1ccc(SCCNC(=O)CN(c2ccc3c(c2)OCO3)S(C)(=O)=O)cc1	0.738	81.6	-0.103	1.2	-2.14	/	/
Cn1c(CCNC(=O)c2ccco2)nc2cc(NS(=O)(=O)c3ccccc3)ccc21	-0.15	126.5	31.7*	1	0.359	?	-67.8
Cn1nc(-c2ccc(OCC(=O)Nc3cccnc3)cc2)c2ccccc2c1=O	-0.59	79.2	6.19*	1	1.08	?	-37.7
COc1ccc(CCNc2oc(COc3ccccc3F)nc2C#N)cc1OC	-2.08*	112.5	3*	1.7	-5.07*	-28	-85.2*
COc1cc2ccccc2cc1C(=O)Nc1ccc(N2CCN(C)CC2)cc1	-8.01*	107.3	5.87*	1.6	0.951	-24.1*	-47.4
Cc1ccc(C)c(N2CCN(C(=O)CN(C)S(=O)(=O)c3ccc4c(c3)CCC(=O)N4)CC2)c1	1.56	75.6	2.27*	1.6	/	?	-47.5
O=c1c2ccccc2c(C=Nc2ccc(Cl)cn2)c(O)n1-c1cc(Cl)ccc1N1CCOCC1	0.489	111.3	15.4*	0.9	-1.95	-10.2	-11.5
CC(=O)c1c(C)nn(CC(O)Cn2c3c(c4cc(C)ccc42)CCCC3=O)c1C (centres undefined)	0.386	140.0	5.16*	1.8	-0.137	-42*	-81.9
CCn1c(CSc2nccn2C)nc2cc(C(=O)O)ccc21	0.218	92.2	7.24*	1.5	-0.494	10.8	-37.7
O=C(NCc1cc(C(F)(F)F)cc(C(F)(F)F)c1)C12CN(Cc3ccccc3)CC1C(c1cccc([N+](=O)[O-])c1)=NO2 (centres undefined)	/	/	/	1.1	-2.11	/	/
O=C(C1CCN(Cc2cc(Cl)ccc2O)CC1)N1CCN(Cc2ccccc2)CC1	0.175	53.9	5.58*	1.4	/	?	-41.5
CCCCCCN(C(=O)CCCCCN1C(=O)NC(c2ccc(C3CCCCC3)cc2)C(C(=O)OCc2ccccc2)=C1C)C(C(=O)NCCCC)c1ccc(OCC(=O)OC)c(C(=O)OC)c1 (centres undefined)	/	/	/	/	-0.489	/	/
CN1CCc2c(sc3c2C(=O)NC(c2cccc(OC(=O)c4cccs4)c2)N3)C1 (centres undefined)	-0.0138	81.5	5.72*	1.5	/	38.8	41.1
O=C(CC1(O)C(=O)N(Cc2ccc3c(c2)OCO3)c2ccccc21)c1ccccc1 (centres undefined)	-0.607	106.8	-0.119	1	-2.95	/	/
COc1cc(N)ccc1Cc1ccc(N)cc1OC	1.06	102.5	3.65*	0.8	-0.115	-18.8	-26.7
CCOC(=O)N1CCC(NC(=O)c2cccc3c2C(=O)N(c2ccc(OC)cc2)C3)CC1	0.11	83.4	2.55*	1.4	1.39	?	-81.6
CCOC(=O)C1CCCN(C(=O)c2cc(Cl)ccc2Cl)C1 (centres undefined)	1.64	93.2	5.49*	0.8	1.07	11.2	-75.7*
O=C(NCCOc1ccccc1)c1cncc(Br)c1	/	/	/	1	1.59	/	/
SMILES	M1 antag	Her2 expr inh	M1 ag	PLAP activator	Cav3 T inh	M1 agonist conf	M4 ag counter
COc1cccc(/C=N/NC(=O)CCc2ccccc2)c1	/	/	/	5.8	-0.117	/	/
COCCCn1c(C(C)C)nc2oc3cc(OC)ccc3c(=O)c2c1=O	1.81	97.3	13.3*	1.2	0.616	-10.1	-23.3
COc1ccc(CCNc2oc(Cc3ccccc3)nc2C#N)cc1OC	-0.386	95.8	6.5*	1.3	-1.47	-30.7*	?
O=C(c1ccncc1)c1ccc(N2CCN(C3CC(=O)N(Cc4ccccc4)C3=O)CC2)cc1 (centres undefined)	-2.29*	106.5	20*	1.5	0.615	-24.6*	-49.1
CN1C(=O)N(c2ccccc2)C(Nc2nncs2)C1(C)C (centres undefined)	0.485	94.0	-0.134	0.9	/	/	/
Cc1cc(C)nc(NC2=NCC(=O)N2c2ccccc2Br)n1	1.11	121.7	0.892	/	-0.0671	/	/
CC[C@H](C)[C@@H](NC(=O)O[C@@H]1C(=O)c2cc(Br)ccc2O[C@H]1c1cccc(OC)c1)C(=O)OC	/	/	/	/	-0.325	/	/
CC(C)n1nc(C(=O)OCC(=O)c2c[nH]c3ccccc23)c2ccccc2c1=O	/	/	/	1	0.601	/	/
Cc1nnc(NC(=O)CSc2nnc(Cc3cccn3C)n2CCc2ccccc2)s1	-0.0379	120.7	0.629	1.2	0.381	/	/
N#Cc1c(Cc2cccc3ccccc23)nn(CCO)c1N	/	/	/	/	0.426	/	/
CCO[C@@H]1OC(C(=O)N2CCN(C)CC2)=C[C@H](C(C)(C)C)[C@H]1CCCO	/	/	/	/	0.594	/	/
COc1cc(NC(=S)NN2CCN(C)CC2)cc(OC)c1	/	/	/	1.1	0.00541	/	/
O=C(c1cc2ccccc2oc1=O)N1CCN(Cc2ccc3c(c2)OCO3)CC1	-0.645	105.6	0.131	1.5	/	/	/
Cc1ccc(C(=O)CC2(O)C(=O)N(Cc3ccc4c(c3)OCO4)c3ccccc32)cc1 (centres undefined)	-0.235	74.4	58.8*	0.8	-7.53*	-9.69	-25.4
CCN1CCCC1CN=Cc1c(O)n(-c2ccccc2)c(=O)c2ccccc12 (centres undefined)	0.187	109.0	5.72*	1.2	-0.754	5.29	-72.4
CCCOC1CCCN(C(=O)c2cc(Cl)c(Cl)cc2C(=O)O)C1 (centres undefined)	-3.43*	122.0	36.9*	1.5	0.395	329*	-23.7
Cc1ccccc1Cn1ccc(NC(=O)c2cnn3c(C(F)(F)F)cc(-c4ccco4)nc23)n1	-2.65*	102.1	9.18*	0.9	-3.23	?	?
CC(C)Oc1cccc(C(=O)O)c1	0.972	84.9	1.43	1.1	-0.0695	/	/
